Measurements as given in PubChem BioAssay (Tox21).
Several values for one entry are separate records, joined by “and”; a condition that tells them apart may be missing. Equal entries are not always repeated. Results filed as inconclusive are left out. Activity calls are given as the source filed them. Calls follow the shape of the dose curve; as a rule, active = well fitted inhibition curve with a large enough effect in the repeat runs; inconclusive = weak or mixed curves, or effect the other way; inactive = no such curve, though single readings can be large or run the other way.

Biological target: Nuclear receptor ROR-gamma (Homo sapiens) (UniProt P51449)
Test: qHTS assay to identify small molecule antagonists of the retinoid-related orphan receptor gamma (ROR-gamma) signaling pathway (AID 1159521; also: nearly all actives have a fitted effect of over 50% in size; as to activity change, negative = inhibition: top concentration of the series differs between compounds)
Details: Tet-on RORgamma CHO cells, RORE-luciferase, 16 h; series mostly up to 92.4 µM; activity change, negative = inhibition: at the top concentration
Description: U.S. Tox21 Program National Center for Advancing Translational Sciences [NCATS] NIH Chemical Genomics Center [NCGC] U.S. Environmental Protection Agency [EPA] National Institutes of Environmental Health Sciences [NIEHS] National Toxicology Program [NTP] U.S. Food and Drug Administration [FDA] Tox21 Assay Overview: Nuclear steroid hormone receptors are involved in many biological processes including inflammatory responses, cell proliferation, and apoptosis. Environmental factors or compounds disrupting these nuclear receptor pathways and gene expression may promote susceptibility to immunotoxicants and autoimmune diseases. One important group of these expression factors are the retinoid-related orphan receptors. To assess compounds that may interfere with the retinoid-related orphan receptor gamma (ROR-gamma) transcription factor, a cell-based luciferase assay was used. The CHO cell-based assay utilizes a TET-inducible ROR expression factor and ROR response element-LUC reporter gene. Reporter gene activity was induced using Doxycycline Hyclate and measured after 16 hr incubation. Tet-on ROR gamma CHO cells were used to screen against the Tox21 10K compound library for ROR gamma antagonists by quantification of decreased reporter gene activity in terms of decreased luminescence.
Tox21 Assay Protocol Summary: Tet-on ROR gamma CHO cells were dispensed at 1,000 cells in 4 uL of culture medium per well into white wall/solid bottom 1536-well plates using a Multidrop Combi (Thermo Scientific, Waltham, MA) dispenser. Following incubation at 37 C and 5% CO2 for 4 hr, 23 nL of compounds dissolved in DMSO, positive controls or DMSO only were transferred by a Pintool station (Kalypsys, San Diego, CA) and after 2 hr incubation at 37 C, one ul of 1 uM (final concentration) of Doxycycline Hyclate was added to all the wells by using a Flying Reagent Dispenser (FRD) (Aurora Discovery, San Diego, CA). After 16 hr incubation at 37 C and 5% CO2, 5 uL of ONE-Glo reagent (Promega Corporation, Madison, WI) was added to each assay plate using FRD. After 30 min incubation at room temperature, luminescence was quantified on a ViewLux plate reader (Perkin Elmer, Waltham, MA).
% is scaled to controls: 0 for no effect and ±100 for the full control effect; potency is read from the fitted curve at half-maximal effect.

SMILES	activity change, negative = inhibition	Potency
CCCCCCCCCCCCOC(=O)c1ccc(O)cc1	-8.35% (inactive)	–
Cc1c(C)c2c(c(C)c1OC(=O)c1cccnc1)CC[C@@](C)(CCC[C@H](C)CCC[C@H](C)CCCC(C)C)O2	4.02% [at 42.5 µM] (inactive)	–
O=C(O)c1cc(=O)c2ccccc2o1	24.9% [at 42.5 µM] (inactive)	–
CC(CCc1ccccc1)NCC(O)c1ccc(O)c(C(N)=O)c1 (stereo not given)	-7.98% (inactive)	–
COc1ccc2c(c1)c(CC(=O)OC/C=C(\C)CC/C=C(\C)CCC=C(C)C)c(C)n2C(=O)c1ccc(Cl)cc1	37.8% [at 42.5 µM] (inactive)	–
Cc1cccc(C)c1NC(=O)c1ccc(N)cc1	23.6% [at 42.5 µM] (inactive)	–
CC(C)Cn1cnc2c(N)nc3ccccc3c21	5.43% [at 19 µM] (inactive)	–
CN(C)Cc1ccccc1O	7.83% (inactive)	–
OCC(F)(F)F	-29.4% (inactive)	–
CCOC(=O)NNc1ccc(N(CC)CC(C)O)nn1 (stereo not given)	20.4% [at 42.5 µM] (inactive)	–
Oc1c(I)cc(Cl)c2cccnc12	–	54.4 µM (active)
CC(N=C(NC#N)Nc1ccncc1)C(C)(C)C (stereo not given)	-4.45% [at 42.5 µM] (inactive)	–
COc1cc(/C=C/c2ccccc2)oc(=O)c1	131% (inactive)	–
O=C(O)c1cc(N=Nc2ccc([N+](=O)[O-])cc2)ccc1O	70.3% (inactive)	–
ClCCl	12.4% (inactive)	–
Cc1ccc(-c2ccccc2)cc1	26.2% (inactive)	–
CCCCC/C=C\C/C=C\CCCCCCCC(=O)O	-6.42% (inactive)	–
CC(C)(C)NSc1nc2ccccc2s1	55.1% (inactive)	–
Cc1c(N)cccc1C(F)(F)F	0.831% [at 42.5 µM] (inactive)	–
CCCCCCCCCCC[C@@H](C[C@@H]1OC(=O)[C@H]1CCCCCC)OC(=O)[C@H](CC(C)C)NC=O	–	16.8 µM (active)

SMILES	activity change, negative = inhibition	Potency
Cc1ccc(C(C)C)cc2c(C)ccc1-2	34.8% [at 42.5 µM] (inactive)	–
CN(C)c1ccc(C(=C2C=CC(=[N+](C)C)C=C2)c2ccc(N(C)C)cc2)cc1	–	1.36 µM (active) and 1.54 µM (active) and 2.66 µM (active)
CCC(COC(=O)CCS)(COC(=O)CCS)COC(=O)CCS	8.07% (inactive)	–
c1ccc(C(O[C@@H]2CCCN(CCc3ccc4c(c3)OCO4)C2)c2ccccc2)cc1	–	61.1 µM (active)
CC(=O)c1ccc(C(C)=O)cc1	3.48% (inactive)	–
Clc1ccnc(Cl)n1	-16.7% (inactive)	–
CC(C)OC(=O)C(O)(CC(=O)O)CC(=O)O	-2.29% (inactive)	–
COCCOc1cc2cc(C(=O)NC3CCN(C(C)C)CC3)n(CC(=O)Nc3ccc(Cl)cn3)c2cn1	-21.7% (inactive)	–
Cc1cc(=O)oc2cc(O)cc(O)c12	6.17% (inactive)	–
C#Cc1ccc(-c2ccccc2F)cc1	26.1% [at 42.5 µM] (inactive)	–
CC[C@H](C)COC(=O)/C=C/c1ccc(N=Cc2ccc(OC)cc2)cc1	4.13% (inactive)	–
O=c1oc2cc(O)ccc2c2oc3cc(O)ccc3c12	90.6% (inactive)	–
O=C1C(c2[nH]c3ccc(S(=O)(=O)O)cc3c2O)=Nc2ccc(S(=O)(=O)O)cc21	-30% (inactive)	–
C[C@@H](O)[C@H](N)C(=O)O	1.16% [at 19 µM] (inactive)	–
c1ccc(SSc2ccccc2)cc1	2.8% (inactive)	–
CCCCC(CC)COC(=O)CCCCC(=O)OCc1ccccc1 (stereo not given)	62.4% (inactive)	–
Nc1ccc(C(=O)O)c(O)c1	-12.2% [at 42.5 µM] (inactive)	–
COc1cccc(OC)c1C(=O)O	14.6% (inactive)	–
C#C[C@]1(OC(C)=O)CC[C@H]2[C@@H]3CCC4=C[C@@H](OC(C)=O)CC[C@@H]4[C@H]3CC[C@@]21C	–	33.5 µM (active)
Nc1cc(Cl)c(O)c(Cl)c1	–	68.6 µM (active)
